Structures are written as SMILES. Compounds without any hit were thinned out: in the full panel of roughly 79,000, 15% have a hit. Values without a mark were called inactive. No stated cut-off is given here; in the data, active means growth inhibition above about 70%; inactive means the rest. Where a SMILES comes first, the peptide text is derived from it. Bridges are numbered along the chain shown (N, C = ends).

A short description of one experiment: NCI Yeast Anticancer Drug Screen. Data for the cln2 rad14 strain (AID 165).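 Further: 0% = growth equal to vehicle treated cultures.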 The settings on record: S. cerevisiae cln2 rad14 strain, at 50.0 µM, hits give high values. The procedure, abridged:
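cln2 rad14 yeast strain; compound exposure; growth inhibition read vs vehicle controls.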
`Cc1cc([NH-])c([NH-])cc1C.[Cl][Pt+2][Cl]`: the growth inhibition is -0.3%.
As for `NC(=O)CCCC(C(N)=O)(c1ccccc1)c1ccccc1`, the growth inhibition is -11.2%.
Consider `CCCCOC(=O)c1ccc(NC(=O)Nc2ccc(SC)cc2)cc1`, for which the growth inhibition was -8.75%.
Regarding `O=C(NN1C(=O)CSC1c1ccccc1F)c1ccncc1` (stereo not given), the growth inhibition is 7.7%.
Regarding `Nc1nc2ncc(=O)[nH]c2c(=O)[nH]1`, the growth inhibition was -31.3%.
Turning to `CC(=O)NC(C(=O)O)C(C)(C)S` (stereo not given), the growth inhibition was 26.8%.
The same measure, in the same setting: in the case of `CCc1ccccc1NC(C)=O` it was -5.2%; in that of `CC(O)CNCC(C)(C)N` (stereo not given), -7.5%; in that of `COc1ccc(Nc2nc(NS(=O)(=O)c3cc(C)c(Cl)cc3S)n[nH]2)cc1`, 24.9%.
On to `O=C(Nc1cccc(Cl)c1Cl)c1cc(/C=C/c2ccc([N+](=O)[O-])cc2)on1`, for which the growth inhibition is 9.1%.
As for `COC(=O)c1cc(NS(=O)(=O)c2ccc(N)cc2)cc(C(=O)OC)c1`, the growth inhibition is 4.7%.
Consider `CC(=O)N1C(=O)C(=O)c2cc(Cl)ccc21`, for which the growth inhibition was -2.1%.
As to `Cc1cc2ccc(OC(=O)c3ccc(N=C(N)N)cc3)cc2oc1=O`, the growth inhibition is -47.8%.
Turning to `Nc1ncnc2c1ncn2-c1ccccc1Cl`, the growth inhibition was -1.4%.
The same measure, in the same setting: in the case of `Cc1nc2c(N3CCCCC3)ncnc2o1` it was -28.7%; in that of `CCCC(C)OC(=O)CC(c1ccccc1)N1CCCCC1` (stereo not given), -23.6%.
As to `CC(=O)c1cc([N+](=O)[O-])c(O)c([N+](=O)[O-])c1O`, the growth inhibition was 12.2%.
With `Brc1nc(-[n+]2ccccc2)[n-]c1Br`, the growth inhibition was -60.5%.
Consider `O=c1c2ccccc2[nH]c2ccc(O)cc12`, for which the growth inhibition is -3.25%.
For `CCOC(=O)c1nc(SC)sc1NC(=O)c1ccc(OC)cc1`, the growth inhibition is 6.2%.
For `CCOC(=O)Nc1cc2c(c(N)n1)N=C(CN(C)c1ccccc1)CN2`, the growth inhibition was 16.3%.
`COc1ccc2c(c1)C(O)C(NCc1ccccc1)C2` (stereo not given): the growth inhibition was -9.9%.
`NC(=S)N/N=C/C=C/c1ccco1`: the growth inhibition was -41.5%.
On to `COC(=O)c1ncn(C(C(=O)OC)C(=O)OC)c1O`, for which the growth inhibition is -14.4%.
With `CCOC(=O)C1C2CC3C(CC21C)C3(C)C` (stereo not given), the growth inhibition is -2.5%.
On to `CCOC(=O)c1cc2ccccc2oc1=O`, for which the growth inhibition is 16.4%.
Consider `Nc1ncnc2c1ncn2C1CCC(COS(N)(=O)=O)C1` (stereo not given), for which the growth inhibition is -6.7%.
The same measure, in the same setting: in the case of `COc1ccccc1-n1c(NN)nc2ccc(Br)cc2c1=O` it was 13.2%.
With `CC(=O)OCC1OC(Sc2ccc([N+](=O)[O-])cc2)C(OC(C)=O)C(OC(C)=O)C1OC(C)=O` (stereo not given), the growth inhibition was -1.35%.
Same read-out and setting: in the case of `CCCCCC(O)(CCCC)CCCCC` it was 19.9%; in that of `C(=N\c1nccs1)/c1ccc(/C=N/c2nccs2)cc1`, 9%.
Consider `C=CCCCCCCCCC(=O)N/N=C/c1ccc(NC(C)=O)cc1`, for which the growth inhibition is 3%.
As for `Cc1ccc(-c2nc3ccccc3cc2N)cc1`, the growth inhibition is -14%.
On the same count and under the same terms, the result for `CCOC(=O)CC(CC(=O)OCC)(C(=O)OCC)C(=O)OCC` reads -57.2%; that for `CCOC(=O)c1c[nH]c(C(=O)OCC)c1C`, -59.9%; that for `CCOC(=O)C1CSSCC(N)C(=O)N1` (stereo not drawn) (H-Cys-Cys-OEt; disulfide 1-2; configuration not given here), -48.8%.
Regarding `Cn1nc(-c2ccccc2)c(C(=O)/C=C/c2ccc(F)cc2)c(N2CCCCC2)c1=O`, the growth inhibition is 28.2%.
For the compound `O=c1[nH]c2cc3[nH]c4ncccc4c(=O)c3cc2[nH]1`, the growth inhibition was 8.15%.
As to `Nc1c(Br)c(Cl)c(Br)c2c1-c1ccc(Cl)cc1C2`, the growth inhibition was -19.9%.
For the compound `CCOC(=O)N1CCc2cc(OC)c(OC)c3c2c1cc1cc(OC)c(OC)cc13`, the growth inhibition is -35.5%.

A short description of a further experiment: NCI Yeast Anticancer Drug Screen. Data for the bub3 strain (AID 167). The following applies: S. cerevisiae bub3 mutant strain, at 50.0 µM, hits give high values. An outline of the steps: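 Part of a panel of yeast mutants defective in DNA damage repair or cell cycle regulation. Each strain is grown with compound, and inhibition is calculated relative to solvent-treated cultures.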
With `Cc1cc([NH-])c([NH-])cc1C.[Cl][Pt+2][Cl]`, the growth inhibition was -6.4%.
On the same count and under the same terms, in the case of `NC(=O)CCCC(C(N)=O)(c1ccccc1)c1ccccc1` it was -7.15%.
For `CCCCOC(=O)c1ccc(NC(=O)Nc2ccc(SC)cc2)cc1`, the growth inhibition is 19.8%.
In the case of `O=C(NN1C(=O)CSC1c1ccccc1F)c1ccncc1` (stereo not given), the growth inhibition is 11.9%.
As to `Nc1nc2ncc(=O)[nH]c2c(=O)[nH]1`, the growth inhibition was 20.3%.
Take `CC(=O)NC(C(=O)O)C(C)(C)S` (stereo not given): the growth inhibition was -33.2%.
Regarding `CCc1ccccc1NC(C)=O`, the growth inhibition was 0.25%.
Consider `CC(O)CNCC(C)(C)N` (stereo not given), for which the growth inhibition was 3.15%.
For the compound `COc1ccc(Nc2nc(NS(=O)(=O)c3cc(C)c(Cl)cc3S)n[nH]2)cc1`, the growth inhibition was 16.9%.
Turning to `O=C(Nc1cccc(Cl)c1Cl)c1cc(/C=C/c2ccc([N+](=O)[O-])cc2)on1`, the growth inhibition was -8.25%.
Consider `COC(=O)c1cc(NS(=O)(=O)c2ccc(N)cc2)cc(C(=O)OC)c1`, for which the growth inhibition was -14.8%.
Turning to `CC(=O)N1C(=O)C(=O)c2cc(Cl)ccc21`, the growth inhibition is -0.2%.
In the case of `Cc1cc2ccc(OC(=O)c3ccc(N=C(N)N)cc3)cc2oc1=O`, the growth inhibition is -24.6%.
Regarding `Nc1ncnc2c1ncn2-c1ccccc1Cl`, the growth inhibition was 0.75%.
As to `Cc1nc2c(N3CCCCC3)ncnc2o1`, the growth inhibition is -13.8%.
For the compound `CCCC(C)OC(=O)CC(c1ccccc1)N1CCCCC1` (stereo not given), the growth inhibition is 40.2%.
With `CC(=O)c1cc([N+](=O)[O-])c(O)c([N+](=O)[O-])c1O`, the growth inhibition was 7.8%.
On to `Brc1nc(-[n+]2ccccc2)[n-]c1Br`, for which the growth inhibition was 1.5%.
As for `O=c1c2ccccc2[nH]c2ccc(O)cc12`, the growth inhibition was 3.2%.
`CCOC(=O)c1nc(SC)sc1NC(=O)c1ccc(OC)cc1`: the growth inhibition is 17.7%.
For `CCOC(=O)Nc1cc2c(c(N)n1)N=C(CN(C)c1ccccc1)CN2`, the growth inhibition is 35%.
As to `COc1ccc2c(c1)C(O)C(NCc1ccccc1)C2` (stereo not given), the growth inhibition is 8.5%.
The same measure, in the same setting: the result for `NC(=S)N/N=C/C=C/c1ccco1` reads 20.3%; that for `COC(=O)c1ncn(C(C(=O)OC)C(=O)OC)c1O`, -5.1%.
`CCOC(=O)C1C2CC3C(CC21C)C3(C)C` (stereo not given): the growth inhibition is -20.6%.
Take `CCOC(=O)c1cc2ccccc2oc1=O`: the growth inhibition is 9.25%.
`Nc1ncnc2c1ncn2C1CCC(COS(N)(=O)=O)C1` (stereo not given): the growth inhibition is 4.2%.
Regarding `COc1ccccc1-n1c(NN)nc2ccc(Br)cc2c1=O`, the growth inhibition was 27.2%.
On to `CC(=O)OCC1OC(Sc2ccc([N+](=O)[O-])cc2)C(OC(C)=O)C(OC(C)=O)C1OC(C)=O` (stereo not given), for which the growth inhibition is -1.05%.
As for `CCCCCC(O)(CCCC)CCCCC`, the growth inhibition is 1.75%.
Consider `C(=N\c1nccs1)/c1ccc(/C=N/c2nccs2)cc1`, for which the growth inhibition is 12.1%.
In the case of `C=CCCCCCCCCC(=O)N/N=C/c1ccc(NC(C)=O)cc1`, the growth inhibition is 11.8%.
Same read-out and setting: in the case of `Cc1ccc(-c2nc3ccccc3cc2N)cc1` it was 3.15%; in that of `CCOC(=O)CC(CC(=O)OCC)(C(=O)OCC)C(=O)OCC`, -17.3%; in that of `CCOC(=O)c1c[nH]c(C(=O)OCC)c1C`, -4.5%.
For `CCOC(=O)C1CSSCC(N)C(=O)N1` (stereo not drawn) (H-Cys-Cys-OEt; disulfide 1-2; configuration not given here), the growth inhibition is -11.6%.
Turning to `Cn1nc(-c2ccccc2)c(C(=O)/C=C/c2ccc(F)cc2)c(N2CCCCC2)c1=O`, the growth inhibition was 4.1%.
The same measure, in the same setting: in the case of `O=c1[nH]c2cc3[nH]c4ncccc4c(=O)c3cc2[nH]1` it was -1.15%; in that of `Nc1c(Br)c(Cl)c(Br)c2c1-c1ccc(Cl)cc1C2`, 7.15%; in that of `CCOC(=O)N1CCc2cc(OC)c(OC)c3c2c1cc1cc(OC)c(OC)cc13`, 16.1%.

Values taken from PubChem BioAssay (NCI).
